Compound activity (PubChem)
Hits are enriched below; roughly 2.4% of the tested compounds scored in any of these assays.
SENP8 block-1: SENP8 (human) protease inhibition; inhibition, % at 20 µM; Q96LD8; recombinant SENP8, Nedd8 substrate fluorescence; 360,000 compounds, 0.64% hits; in the data active = inhibition mostly above about 40%, no sharp cut-off; inactive = mostly below about 27%
Target sequence (Q96LD8 whole entry, looked up): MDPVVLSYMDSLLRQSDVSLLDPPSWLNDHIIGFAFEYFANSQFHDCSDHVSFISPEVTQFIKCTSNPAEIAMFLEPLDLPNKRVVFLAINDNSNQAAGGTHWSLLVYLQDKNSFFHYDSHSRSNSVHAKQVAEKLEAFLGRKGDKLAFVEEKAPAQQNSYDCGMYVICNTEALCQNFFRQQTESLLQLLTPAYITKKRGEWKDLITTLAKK
SENP8 block-2: inhibitors of human SENP8 protease; inhibition, % at 10 µM; purified SENP8, Z-RLRGG-aminoluciferin cleavage, luminescence; AID 2540; 330,000 compounds, 1.2% hits; Q96LD8; in the data active = inhibition above about 50%
Platelet DG rel: platelet dense granule release activity. human platelet-rich plasma, SFLLRN dense granule ATP release, luminescence. 300,000 compounds, 0.22% hits. inhibition, %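 (compounds screened at 7.5 µM in platelet-rich plasma)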;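 active = mean replicate score, as percent of positive control, at or above 50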
SENP7 inh: inhibitors of human SENP7 protease; Q9BQF6; inhibition, % at 5 µM; 330,000 compounds, 1.5% hits; recombinant SENP7, Z-RLRGG-aminoluciferin luminescence, 40 min;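 active = inhibition above about 50% at the single test dose, limit read from the data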;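 also: plate controls were DMSO with enzyme for no effect and no enzyme buffer wells for full effect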
SENP6 inh: inhibitors of human SENP6 protease; Recombinant SENP6 catalytic domain, aminoluciferin luminescence; 330,000 compounds, 1.8% hits; AID 2599; Q9GZR1; inhibition, % at 10 µM;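 active = inhibition above about 50% at the single tested dose, limit read from the data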;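 also: plate controls were DMSO wells with enzyme for no effect and DMSO wells lacking enzyme for full effect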
SENP8 conf: confirmation of human SENP8 protease inhibitors; Recombinant SENP8, Z-RLRGG-aminoluciferin luminescence, 60 min; 6,200 compounds, 40% hits; shares compounds with SENP7 inh; AID 488912; inhibition, % at 12.5 µM;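 active = mean inhibition across replicates above about 50%, limit read from the data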
SENP6 confirm: human SENP6 inhibition, confirmed. recombinant SENP6, Z-RLRGG-aminoluciferin luminescence. AID 488915. 6,200 compounds, 58% hits. shares compounds with SENP7 inh. inhibition, % at 12.5 µM
SENP7 conf: human SENP7 inhibition, confirmed | shares compounds with SENP7 inh | recombinant SENP7, Z-RLRGG-aminoluciferin luminescence, 40 min | inhibition, % at 12.5 µM | 6,200 compounds, 69% hits | AID 488917
Casp3 select: inhibits human caspase-3 in SENP selectivity test | shares compounds with SENP7 inh | purified caspase-3, Z-DEVD-aminoluciferin luminescence, 60 min | inhibition, % at 12.5 µM | 6,200 compounds, 60% hits | AID 488918;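 active = mean inhibition above about 50%, limit read from the data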;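 also: plate controls were enzyme with DMSO for no effect and wells without caspase-3 for full effect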
Target sequence (P42574 28-227 limits assumed): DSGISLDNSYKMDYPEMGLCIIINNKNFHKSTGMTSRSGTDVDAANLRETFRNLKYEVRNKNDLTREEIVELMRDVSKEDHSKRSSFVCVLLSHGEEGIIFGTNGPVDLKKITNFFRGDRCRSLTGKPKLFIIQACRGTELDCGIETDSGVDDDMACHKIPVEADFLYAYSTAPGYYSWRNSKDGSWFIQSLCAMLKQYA
Luc interf: counter-screen for SENP inhibitors: luminescence interference; shares compounds with SENP7 inh; Pre-incubated SENP8/Z-RLRGG-aminoluciferin, luciferase luminescence interference; inhibition, % at 12.5 µM; 6,200 compounds, 39% hits;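 active = mean inhibition above about 50% when retested at one dose, limit read from the data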;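 also: plate controls were DMSO wells with completed reaction for no effect and substrate without enzyme for full effect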
Starred values were filed as active, the others as inactive; i = inactive; nt = not tested or not shown; ! = a repeat was not active.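 The calls were made as follows, unless noted: active = mean inhibition above about 50% in the one-dose retest (limit read from the data); inactive = the rest.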

SMILES	SENP8 block-1	SENP8 block-2	Platelet DG rel	SENP7 inh	SENP6 inh	SENP8 conf	SENP6 confirm	SENP7 conf	Casp3 select	Luc interf
COc1ccc(C(=O)NC(C)c2cnn(-c3ccccn3)c2C)o1 (configuration not stated)	0.2	9.5	16.2	-0.2	-3.8	nt	nt	nt	nt	nt
COCCCNC(=O)c1c(N)n(-c2ccccc2)c2nc3ccccc3nc12	-408.7	15.0	3.8	11.5	37.9	nt	nt	nt	nt	nt
C/C(=N\NC(=O)c1c[nH]c2ccccc12)c1ccc(C)o1	-0.9	-1.7	7.7	14.8	-11.5	nt	nt	nt	nt	nt
COc1ccc2c(CC(=O)N3CCc4ccccc43)coc2c1	-2.9	71.7*	13.8	85.1*	84.7*	81.0*	80.7*	93.2*	80.6*	61.4*
O=c1c2c(nc3cc(-c4cccc(Cl)c4)[nH]n13)CCC2	-269.5	45.3	6.7	56.5*	50.2*	-24.9	-10.8	11.6	19.6	-8.1
CCCCn1c(NC(C)=O)c(C#N)c2nc3ccccc3nc21	-321.8	33.7	-10.2	65.7*	97.5*	12.4	31.1	13.7	3.8	0.1
O=c1[nH]c(Nc2ccccc2)cc2ccccc12	-413.5	95.9*	2.5	94.2*	89.4*	55.2*	80.3*	59.0*	25.4	17.9
CCn1cc(C2=NC(CC(C)C)CO2)c2ccccc21 (configuration not stated)	3.6	-8.0	2.7	-0.3	-36.9	nt	nt	nt	nt	nt
CCCOc1ccc(C(=O)Nc2ccc3c(c2)OCCO3)cc1	9.1	72.9*	17.4	76.3*	63.7*	21.2	48.3	93.4*	74.5*	7.5
O=C(Nc1cccc(O)c1)c1c(O)c2ccccc2[nH]c1=O	-26.2	62.1*	10.1	85.7*	48.2	7.2	50.2*	77.5*	56.8*	44.5
CCOC(=O)c1cccc(NC(=O)c2c(NCc3ccccc3)[nH]c(=O)[nH]c2=O)c1	-1.9	-18.3	-2.7	0.4	-28.6	nt	nt	nt	nt	nt
N#C/C(=C/c1ccncc1)c1nc2ccccc2s1	-268.1	-4.0	19.1	3.1	-11.0	nt	nt	nt	nt	nt
CCOc1ccc(NC(=O)Nc2ccc3nsnc3c2)cc1	-6.5	-6.3	10.7	-1.1	-7.9	nt	nt	nt	nt	nt
O=c1c2c(nc3cc(-c4ccc(Cl)cc4)[nH]n13)CCS2	-397.0	84.8*	5.5	72.8*	88.0*	-2.0	2.5	4.1	24.2	12.2
Cc1ccc(-c2nnc(-c3ccccc3Br)o2)cc1	12.7	86.1*	-4.0	82.6*	89.7*	7.1	87.9*	98.2*	74.2*	75.9*
Cn1cccc1/C=N/NC(=O)c1cc2ccccc2cc1O	-206.8	49.1	24.8	48.2	58.8*	56.2*	54.0*	83.8*	68.2*	2.5
COc1cc(/C=C2\C(=O)N(c3ccc(NC(C)=O)cc3)N=C2c2ccccc2)ccc1O	9.5	4.5	-4.9	33.5	31.7	nt	nt	nt	nt	nt
O=C(O)C1CCCCC1C(=O)Nc1ccc(S(=O)(=O)N2CCOCC2)cc1 (configuration not stated)	8.0	nt	nt	nt	nt	nt	nt	nt	nt	nt
Cc1cccc(NC(=O)CSc2nnc(CNC(=O)c3ccco3)n2C)c1	7.3	1.8	-2.7	3.3	4.3	nt	nt	nt	nt	nt
O=S(=O)(Nc1ccc2c(c1)OCO2)c1cccs1	9.8	4.6	-3.8	-2.3	-31.6	nt	nt	nt	nt	nt
Fc1ccccc1N1CCN(C2CCCN(Cc3ccccc3C(F)(F)F)C2)CC1 (configuration not stated)	6.2	-4.1	5.8	0.0	-6.3	nt	nt	nt	nt	nt
Cc1nc(NC(=O)c2ccccc2)sc1-c1csc(NCc2ccco2)n1	-43.0	48.3	-3.3	66.1*	60.2*	27.6	28.7	36.1	66.7*	32.2
Cc1ccc(C(=O)/C=C/Nc2ccccc2C(N)=O)cc1	i	86.4*	31.8	90.0*	95.1*	22.2	90.0*	101.5*	94.5*	48.1
O=C(Nc1cccc2nsnc12)c1cccs1	-288.3	16.3	2.7	50.1*!	57.8*!	nt	nt	nt	nt	nt
O=C(c1cc(-c2ccccc2O)on1)N1CCc2ccccc2C1	9.8	-2.7	-0.2	13.7	2.1	nt	nt	nt	nt	nt
SMILES	SENP8 block-1	SENP8 block-2	Platelet DG rel	SENP7 inh	SENP6 inh	SENP8 conf	SENP6 confirm	SENP7 conf	Casp3 select	Luc interf
COc1ccc(OC)c(NC(=O)CCN2CCN(C/C=C/c3ccccc3)CC2)c1	14.8	-5.7	5.1	-1.9	-20.1	nt	nt	nt	nt	nt
COc1ccc(OC)c(N/C=C/C(=O)c2ccccc2)c1	11.5	94.6*	83.2*	101.1*	93.1*	99.7*	100.8*	103.9*	98.8*	94.9*
Nc1ccc(-n2nc3ccccc3n2)cc1	-452.2	37.5	1.2	63.8*	41.3	36.3	56.5*	87.4*	60.2*	66.8*
COc1cccc(NC(=O)c2ccc3snnc3c2)c1	33.3	48.1	5.4	57.5*	63.9*	55.5*	52.4*	83.9*	74.6*	63.8*
COC(=O)c1ccc(COc2ccc3c(C)c(C)c(=O)oc3c2)o1	-275.8	53.9*	-4.3	29.8	39.2	10.8	9.6	4.4	-0.2	1.5
COc1ccc(/C=N/Nc2ccc(C(=O)O)cc2)cc1OC	-269.2	81.8*	6.3	85.8*	95.4*	89.0*	88.0*	99.1*	90.5*	83.0*
c1ccc(-c2nc(C3CCCCC3)no2)cc1	13.4	12.0	-2.7	34.1	58.9*	-4.6	-0.9	57.1*	12.8	4.9
Cn1c(NCc2ccc(Cl)cc2)nc2ccccc21	9.2	8.1	8.9	29.3	34.9	nt	nt	nt	nt	nt
O=c1cc(-c2ccccc2)oc2ccc(Cl)cc12	19.5	nt	nt	nt	nt	nt	nt	nt	nt	nt
N/C(=N\OC(=O)/C=C/c1ccccc1)c1cccnc1	6.8	-3.1	-6.3	14.4	-26.5	nt	nt	nt	nt	nt
O=C(Nc1scc(-c2ccc(Br)cc2)c1C(=O)O)c1ccccc1F	-36.2	86.6*	2.6	12.5	88.0*	86.6*	86.0*	67.6*	76.8*	33.4
COc1ccccc1C(=O)O/N=C(\N)c1ccccc1Cl	7.9	11.6	2.1	1.6	5.9	nt	nt	nt	nt	nt
COc1cccc(NC(=O)c2ccc3nc(C)sc3c2)c1	15.9	72.5*	11.6	88.9*	90.6*	80.3*	80.6*	95.1*	87.1*	84.2*
c1coc(-c2nc(-c3ccncc3)no2)c1	-0.8	32.5	nt	62.2*	71.7*	16.7	53.0*	84.6*	81.8*	20.6
